# Data: PubChem BioAssay AID624171 (National Center for Advancing Translational Sciences (NCATS), 2012)
# About 1,200 (0.29%) of roughly 410,000 compounds were called active. Roughly 2% stayed inconclusive and do not appear here. What follows is part of a selection rich in actives, with near analogues and random picks from the rest. Entries that show only a call come without a potency. Values without a mark were called inactive. Calls come from the whole dose curve; as a rule, active = well fitted activation curve with a large enough effect; inconclusive = small, poorly fitted or top-dose-only effect; inactive = flat fitted curve, though single readings scatter.
# Test: qHTS of Nrf2 Activators; note: nearly all actives have a fitted effect of over 65% in size
# Conditions: AREc32 ARE-luciferase reporter (MCF7-derived line), luminescence, 24 h; series mostly up to 46.1 µM
# From the text: Many diseases have some form of oxidative stress injury and ties to inflammation, causing a host of problems for the patient. The antioxidant response element (ARE) plays an important role in alleviating the harmful effects of oxidative stress. The antioxidant response element (ARE) is a transcriptional regulatory element involved in the activation of genes coding for a number of antioxidant proteins and detoxifying enzymes. These enzymes work in concert to protect tissues from oxidative insults and chemical toxicities in human hepatocytes and immune cells. The protective effects of ARE activation are primarily triggered through Nrf2 (NF-E2-related factor) binding to and activating AREs. It is known that Nrf2 controls the production of over 250 antioxidant and detoxification proteins (Hu et al., 2006), thereby protecting tissues by increasing cellular antioxidant content and suppressing inflammatory signaling pathways. The transcription factor Nrf2 is a central link between oxidative chemicals, such as phenolic antioxidants and electrophilic compounds, and the activation of ARE. Nrf2 levels are constitutively low as a consequence of its interaction with Keap1, which targets its degradation (Zipper and Mulcahy, 2002). Electrophiles react with key cysteine residues in Keap1, releasing Nrf2 and allowing its translocation to the nucleus. Once within the nucleus, Nrf2 complexes with coactivators such as p300, and binds to the AREs to induce gene transcription of cytoprotective enzymes, resulting in the prevention of toxicity. Activation of Nrf2 protects tissues by increasing cellular antioxidant content and suppressing inflammatory signaling pathways. Identifying novel and potent Nrf2 activators by using the AREc32 cell line to detect ARE activation by small molecules will lead to the identification and development of probes to study protective pathways in multiple tissues. These specific probes are essential to study the ARE pathway, and eventually to determine whether this pathway does activate genes that could protect against a host of diseases, including cardiovascular diseases, obesity, diabetes, Alzheimer's, and Parkinson's disease.
# This project's aim is to identify novel and potent Nrf2 activators by using the AREc32 cell line to detect ARE activation by small molecules, which will lead to the identification and development of probes to study the ARE pathway.
# NIH Chemical Genomics Center [NCGC]
# NIH Molecular Libraries Probe Centers Network [MLPCN]
# Assay Submitter (PI): Curtis Klaassen, University of Kansas Medical Center
# 5 uL of 1000 cells/well of AREc32_Fluc cells are seeded into 1536-well plate in OPTI-MEM medium with 5% FBS. The plates are incubated overnight at 37 deg C with 5% CO2. Then through pin tool transfer, 23 nL of compounds are added to each well before a 24 hr incubation at 37 deg C with 5% CO2. After the addition of 2.5 uL of Steady-Glo. the plates are kept at RT for 30 min, before they are read on the ViewLux.
# Potency is the fitted concentration of half-maximal effect.
Structure (SMILES),activation,Potency
O=S(=O)(c1ccc(F)cc1)N1CCN(Cc2ccccc2C(F)(F)F)CC1,,inactive
C#CCSc1nnc(-c2sc3ccccc3c2Cl)o1,,4.47 µM (active)
Cc1cc(NCc2ccco2)n2c(nc3ccccc32)c1C#N,,5.01 µM (active)
CCc1cc2c(cc(C(=O)OC)n2Cc2nc(-c3ccc(C)cc3)oc2C)s1,,inactive
CCOC(=O)c1c(C)[nH]c(C)c1S(=O)(=O)N1CCC(C(=O)Nc2ccc(C)c(Cl)c2)CC1,,inactive
Cc1c2cnn(-c3ccccc3)c(=O)c2c(C)n1C(C)C(=O)Nc1ccc(Br)cc1F (stereo unspecified),,inactive
COc1ccc(-c2nc3scc(CCNS(=O)(=O)c4cc(F)ccc4OC)n3n2)cc1OC,,inactive
CCCS(=O)(=O)c1c(Nc2ccccc2C)sc(C(=O)c2ccccc2)c1N,,inactive
Cc1nc(-c2ccccc2)sc1-c1nnc(C2CC2)o1,,15.8 µM (active)
CCOc1ccc(CC(=O)NCCc2csc3nc(-c4ccccc4F)nn23)cc1,,inactive
O=C(CN1C(=O)COc2ccccc21)Nc1ccc(F)cc1,,12.6 µM (active)
Cc1ccc(-n2c3nc(=O)[nH]c(=O)c-3cc3c(Cl)cccc32)cc1,,inactive
O=C(/C=C/c1cccc([N+](=O)[O-])c1)OCC(=O)N1CCOCC1,,inactive
Cc1ccc(NC(=O)Cn2nnc3sc4c(c3c2=O)CCC(C)C4)cc1 (stereo unspecified),,inactive
CCc1ccccc1NC(=O)c1ccc(F)c(S(=O)(=O)NC2CCCCCC2)c1,,inactive
CCSc1nnc(-c2cc3c(s2)-c2ccccc2CC3)o1,,12.6 µM (active)
COc1ccc2c(Cl)c(-c3nnco3)sc2c1,,inactive
CCc1cccc(NC(=O)COC(=O)c2cc(=O)c3ccccc3o2)c1,,14.1 µM (active)
O=C1/C(=C\c2ccc(O)cc2)CCC1CNc1ccc(Cl)cc1 (stereo unspecified),,11.2 µM (active)
CC(C)(C)OC(=O)N1CCC(c2c(C(=O)NCCc3ccsc3)cnn2-c2ccc(F)cc2F)CC1,,inactive
CC1CCCCN1Cc1c(O)ccc2c(=O)c(-c3cccc(Cl)c3)c(C(F)(F)F)oc12 (stereo unspecified),,inactive
O=C(Nc1cc(-c2nc3ccccc3o2)ccc1Cl)c1cc([N+](=O)[O-])ccc1N1CCOCC1,,inactive
COc1ccccc1-c1nnc(SCC(N)=O)o1,,inactive
COc1ccc(-n2ccnc(NCCc3ccc(Cl)cc3)c2=O)cc1OC,,inactive
COCOc1cc(O)c(C(=O)/C=C/c2ccc(OCOC)c(OCOC)c2)c(OCOC)c1,,inactive
Fc1ccc(CSc2nnc(-c3cc4c(s3)-c3ccccc3CC4)o2)cc1,,inactive

Structure (SMILES),activation,Potency
CN(C)CCN=c1cc(-c2ccccc2)oc2ccc(Cl)cc12,,11.2 µM (active)
CCOc1cc(-c2nnc(SCC(=O)NC3CCCCC3)nc2-c2ccc(OC)c(OCC)c2)ccc1OC,,inactive
COC(=O)c1ccc2nc(-c3ccc(F)cc3)c(Cc3ccc(C)cc3)n2c1,,inactive
Fc1cccc(-n2ncc3c2ncn2nc(-c4ccccc4Cl)nc32)c1,,inactive
O=C1OC(OC(=O)c2ccccc2Br)C(N2CCOCC2)=C1Cl (stereo unspecified),,inactive
COc1cc2c(cc1NC(=O)COC(=O)/C=C/c1ccccc1)oc1ccccc12,,inactive
Cc1ccccc1CNC(=O)Cn1c(C)c2cnn(-c3ccccc3)c(=O)c2c1C,,inactive
CCCOc1ccc(-c2cccc(NS(=O)(=O)c3ccccc3)c2)nn1,,inactive
CC(C)C(=O)Nc1nc2c(s1)CC(C(C)(C)C)CC2 (stereo unspecified),,inactive
CC(=O)c1cccc(NC(=O)c2nc(-c3ccccc3)n(-c3cccc(C)c3)n2)c1,,inactive
CC(C)c1cc(NCc2ccccn2)n2c(nc3ccccc32)c1C#N,,inactive
COc1cccc(N2CC(NC(=O)/C=C\c3ccccc3)CC2=O)c1 (stereo unspecified),,inactive
CCC1C/C(=C/c2cccs2)C(=O)/C(=C/c2cccs2)C1 (stereo unspecified),,5.62 µM (active)
Cc1ccc(Cc2c(-c3ccco3)nc3ccc(Cl)cn23)cc1,,12.6 µM (active)
O=C(Nc1nnc(S(=O)(=O)N2CCCc3ccccc32)s1)c1cccc(F)c1,,inactive
CCc1cccc(NC(=O)COC(=O)C2CCN(c3ccc(C(F)(F)F)cn3)CC2)c1,,inactive
Cc1nc2ccc(S(=O)(=O)NC(C(=O)NCc3ccccc3Cl)C(C)C)cc2s1 (stereo unspecified),,inactive
CCC(=O)Nc1cccc(-c2nc3cc(C)ccc3o2)c1,,inactive
CC(C)c1ccc(C2CC(=O)N3CN(C4CCCCC4)CSC3=C2C#N)cc1 (stereo unspecified),,inactive
CCCNC(=O)CCC(=O)N1Cc2ccccc2Oc2ncccc21,,inactive
CCOC(=O)c1ccc(N2C(=O)c3[nH]nc(-c4ccccc4)c3C2c2ccc(C(C)C)cc2)cc1 (stereo unspecified),,inactive
CC1CCC2(CC1)N=C(c1ccccc1)C(=O)N2CC(=O)Nc1ccc(F)c(Cl)c1 (stereo unspecified),,inactive
Brc1ccccc1C1N=C(c2ccccc2)NO1 (stereo unspecified),,6.31 µM (active)
Cc1cc(C(=O)NCCc2ccc(Cl)cc2)c(C)o1,,inactive
O=S(=O)(c1ccc(C2CCCCC2)cc1)N1CCN(c2ccc(Cl)c(Cl)c2)CC1,,inactive
C=CCSc1nsc(NC(=O)Nc2cccc(C(C)=O)c2)n1,-0.163% [at 9.22 µM],

Structure (SMILES),activation,Potency
COC(=O)c1ccc2nc(-c3ccc(Cl)cc3)c(Cc3cccc(F)c3)n2c1,,inactive
Cc1ccc(-c2ccnc3nc(Sc4ncc(C(F)(F)F)cc4Cl)nn23)cc1,,inactive
O=S(=O)(c1ccc(Cl)cc1)c1nnn2c1nc(NC1CCCC1)c1sccc12,,inactive
Cc1cccc(NC(=O)Cn2nc(-c3ccc(Cl)cc3)c3ccccc3c2=O)c1,,inactive
CCc1nn(CC(=O)NCC(C)c2ccccc2)c(=O)c2cc3occc3n12 (stereo unspecified),,inactive
Fc1ccc(C(Nc2ccc(Cl)c(C(F)(F)F)c2)c2nnc(-c3ccccc3)o2)cc1 (stereo unspecified),,inactive
COc1cc(Cl)c(NC(=O)CC(C)S(=O)(=O)c2cc3c(cc2C)NC(=O)CO3)c(OC)c1 (stereo unspecified),,inactive
Cc1nnc(NC(=O)/C=C/c2ccco2)s1,,3.55 µM (active)
COc1ccc(/C=C/C(=O)c2cc(Br)ccc(=O)c2O)cc1,,12.6 µM (active)
COc1ccccc1NC(=O)c1cc(S(=O)(=O)NCCc2ccccc2)ccc1F,,inactive
Cc1cc(NS(=O)(=O)c2ccc(NC(=O)c3ccccc3C)cc2)nc(C)n1,,inactive
C/C=C/C(=O)Nc1nnc(C(C)C)s1,,inactive
Cn1c(=O)c2c(n3c4ccccc4nc13)NC(=O)CC2c1cccc(Cl)c1 (stereo unspecified),,inactive
Cc1c(CNC(C)c2ccccc2)c(C(=O)O)c(C)n1Cc1c(F)cccc1Cl (stereo unspecified),,inactive
Cc1ccc(Cc2nc3ccccc3nc2SCC(=O)Nc2cccc(C(F)(F)F)c2)cc1,,inactive
O=C(CSc1n[nH]c(=O)n1-c1ccccc1)Nc1ccccc1C(F)(F)F,,inactive
O=c1[nH]nc(SCCS(=O)(=O)c2ccc(F)cc2)n1-c1ccccc1C(F)(F)F,,11.2 µM (active)
FC(F)(F)c1cc(Nc2nc3ccccc3c3nncn23)ccc1Cl,,inactive
CCOc1cccc(/C=C/c2ccc3ccccc3n2)c1OC(C)=O,,inactive
NC(=O)COC(=O)/C=C/c1ccc2ccccc2n1,,15.8 µM (active)
Cc1ccccc1NC(=O)c1cnn(-c2ccccc2)c1NC(=O)c1ccco1,,inactive
Cc1cc(C)cc(NC(=O)COC(=O)c2cc(C)oc2C)c1,,inactive
O=C1CSC2(C(=O)N(Cc3ccccc3)c3ccccc32)N1c1cccc(F)c1 (stereo unspecified),,inactive
Cc1nc(N)sc1-c1ccccc1,,inactive
c1ccc(-c2ccnc3nc(-n4cccc4)nn23)cc1,,12.6 µM (active)
Cc1cc(-c2ccccc2)n2nc(-c3ccccc3)cc2n1,,inactive

Structure (SMILES),activation,Potency
Cc1cc(NC(=O)c2ccc(-c3ccc(Cl)cc3)o2)cc(-c2nc3ncccc3o2)c1O,,inactive
CCn1cc(C(=O)N2CCN(c3cc(Cl)ccc3C)CC2)c(=O)c2cc(S(=O)(=O)N3CCCC3)ccc21,,inactive
Cc1cc(C)nc(NS(=O)(=O)c2ccc(NC(=O)c3cc(=O)c4ccc(C)c(C)c4o3)cc2)n1,,inactive
c1ccc(Cc2c(-c3ccco3)nc3c4ccccc4ccn23)cc1,,6.31 µM (active)
CCOC(=O)c1ccc2c(c1)N(Cc1cccc(OC)c1)C(=O)c1ccccc1S2(=O)=O,,inactive
CN(C(=O)c1ccccc1)c1nccnc1C#N,,inactive
CCOCC(=O)Nc1cc(OC)c(Cl)cc1OC,,inactive
COc1cccc(N=C2SC(C(=O)Nc3cccc(Cl)c3)CC(=O)N2C)c1 (stereo unspecified),,inactive
Cc1c(Cl)cccc1NC(=O)c1noc2c1CCCC2,,inactive
COc1cccc(C(=O)N(Cc2cccc(Cl)c2)Cc2ccco2)c1,,inactive
COc1ccc(-c2nnc(SCC(=O)Nc3ccc(C(C)C)cc3)nc2-c2ccc(OC)c(OC)c2)cc1OC,,inactive
CCOc1ccc2nc(N3CCCC(C(=O)Nc4cc(C)ccc4C)C3)sc2c1 (stereo unspecified),,inactive
CN(C)CCCn1c(-c2ccc(Cl)cc2)csc1=Nc1ccccc1,,inactive
CNc1ccc(-c2nc(-c3ccco3)no2)cc1[N+](=O)[O-],,1.41 µM (active)
CCN(CC)c1ccc(NC(=O)CN2C(=O)c3cccnc3Oc3ccc(Cl)cc32)c(C)c1,,inactive
Cc1cc(C(=O)N/N=C\C(Br)=C\c2ccccc2)c(C)o1,,20 µM (active)
Cc1ccnc(NC(=O)c2ccco2)n1,,12.6 µM (active)
Cc1c(CCNC(=O)c2ccc(C(F)(F)F)cc2)sc2nc(-c3ccc(F)cc3)nn12,,inactive
Nc1c(C(=O)c2cccs2)sc2nsc(SCCN3CCCCC3)c12,,10 µM (active)
O=C(Nc1ccccc1Cl)Nc1cccc2cccnc12,,12.6 µM (active)
CCOc1ccc(-n2c(SCC(=O)NCc3ccccc3)nc3n[nH]c(C)c3c2=N)cc1,,inactive
Cc1ccc(-c2noc(-c3nnn(-c4cccc(C(F)(F)F)c4)c3N)n2)cc1,,inactive
O=C(COc1ccccc1F)Nc1ccc(C(=O)OCc2cc(=O)n3nc(C4CC4)sc3n2)cc1,,inactive
